Measurements taken from PubChem BioAssay.
Active and inactive are the calls of the source. Unless noted, how the calls were made is not given here.

Legend:
[1] = anti-His antibody binders, primary screen, artefact control for SMM control protein annotation, biochemical, small-molecule microarray, 635 nm fluorescence (AID 1128); conditions: anti-His Alexa647 antibody binding, higher = more signal;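 further: score merges feature fluorescence with signal-to-noise for each printed compound spot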
[2] = system: Human papillomavirus type 1a E7 protein (residues 1-88); assay: HPV1a E7 small-molecule binders, primary screen, biochemical, small-molecule microarray, residues 1-88, 635 nm (AID 1129); conditions: small-molecule microarray binding, fluorescence 635 nm; higher = more signal
[3] = target: Focal adhesion kinase 1 (Homo sapiens) (UniProt Q05397); assay: small-molecule microarray binders of FAK, primary screen, biochemical, 635/667 nm fluorescence, BSA, DTT (AID 1130); conditions: PTK2 binding, 635 nm fluorescence, higher = more signal;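 further: composite of spot emission at 667 nm and signal to noise over triplicate slides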
[4] = system: Fibrinogen (Alexa647-labelled); assay: fibrinogen binders on compound microarrays, profiling panel, artefact control for SMM control-protein annotation, biochemical, small-molecule microarray, 635/667 nm fluorescence (AID 1131); conditions: fibrinogen-A647 binding fluorescence, higher = more signal;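 further: z-score merges 667 nm fluorescence with per-spot signal-to-noise over triplicate slides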
[5] = target: Follistatin (Homo sapiens) (UniProt P19883); assay: follistatin binders on small-molecule microarrays, primary screen, biochemical, small-molecule microarray, 635/667 nm fluorescence (AID 1132); conditions: FST binding, 635 nm fluorescence, higher = more signal
[6] = target: Fibroblast growth factor 2 (Homo sapiens) (UniProt P09038); assay: FGF2 binders on small-molecule microarrays, primary screen, biochemical, small-molecule microarray, 635/667 nm fluorescence (AID 1133); conditions: small-molecule microarray binding, FGF2, fluorescence 635/667; higher = more signal
[7] = mitochondrial membrane potential change in A549 cells, profiling panel, cell-based, JC-1 fluorescence, basal, 24 h, 100 nL (AID 1138); conditions: higher = more signal;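 further: A549 lung adenocarcinoma cells under basal conditions with no added stimulus; test concentration not given here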
Lefty1 = Lefty1 binders on small-molecule microarrays, primary screen, biochemical, small-molecule microarray, 635/667 nm fluorescence (AID 1139); conditions: small-molecule microarray binding, fluorescence 635/667; higher = more signal
[8] = system: wheat germ agglutinin (Triticum aestivum), Alexa647-labelled; assay: wheat germ agglutinin binders on compound microarrays, profiling panel, artefact control for SMM control-protein annotation, biochemical, small-molecule microarray, 635/667 nm fluorescence (AID 1140); conditions: WGA-A647 binding, 635 nm fluorescence, higher = more signal;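 further: score merges 667 nm feature emission with signal to noise over triplicate slides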
[9] = target: Luciferin 4-monooxygenase (Photinus pyralis) (UniProt P08659); assay: firefly luciferase enzyme inhibitors, primary screen, biochemical, luminescence, purified enzyme, 2006 set (AID 1141); conditions: SteadyGlo luminescence, 30 min, higher = more signal, called active from +8 up or from −8 down;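 further: cell-free assay with purified firefly luciferase at 100 ng per well in PBS; test concentration not given here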
[10] = system: Wnt5a (protein binding on small-molecule microarray); assay: Wnt5a binders on small-molecule microarray, primary screen, biophysical, 635/667 nm fluorescence (AID 1142); conditions: 635 nm fluorescence, higher = more signal;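 further: fluorescence read at 667 nm with signal to noise per printed feature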
[11] = cell viability in Huh7 cells, primary screen, cytotoxicity control for HCV replication inhibitor project, CellTiter-Glo luminescence, basal, 48 h (AID 1143); conditions: Huh7 HCV replicon, higher = more signal, called active from +8 up or from −8 down;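 further: Huh7 hepatoma cells carrying a hepatitis C replication reporter with no stimulus; test concentration not given here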
[12] = P. aeruginosa biofilm formation inhibitors, primary screen, PAO1 strain, BacTiter-Glo luminescence, LB-PBS (AID 1144); conditions: 12 h, higher = more signal
[13] = CREB reporter modulators without forskolin, primary screen, cell-based, PC12, CRE-LacZ reporter, unstimulated (AID 1145); conditions: no forskolin, luminescence, 4.5 h, higher = more signal, called active from +8 up or from −8 down
[14] = CREB reporter modulators under forskolin, primary screen, cell-based, PC12, CRE-LacZ reporter, forskolin-stimulated (AID 1146); conditions: luminescence, 4.5 h, higher = more signal, called active from +8 up or from −8 down;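 further: PC12 cells with 6xCRE LacZ reporter stimulated by forskolin 10 µM; beta-galactosidase reporter signal reflecting CREB driven transcription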
[15] = target: Streptavidin (Streptomyces avidinii) (UniProt P22629); assay: streptavidin binders on small-molecule microarray, primary screen, artefact control for SMM compound annotation, biophysical, 635/667 nm fluorescence (AID 1147); conditions: streptavidin binding, higher = more signal;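 further: signal reflects streptavidin binding to arrayed compounds as a control protein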
[16] = small-molecule binders of probe aInhba, primary screen, biochemical, small-molecule microarray, 635/667 nm fluorescence (AID 1148); conditions: higher = more signal;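 further: score merges 667nm spot fluorescence with signal-to-noise for antibody binding to printed compounds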
Torsin-1A (Homo sapiens) [17] = target: Torsin-1A (Homo sapiens) (UniProt O14656); assay: torsin A binders from cell lysate, primary screen, small-molecule microarray, wild-type, 635/667 nm (AID 1149); conditions: COS7 hTOR1A-WT lysate, 635 nm fluorescence, higher = more signal
Torsin-1A (Homo sapiens) [18] = target: Torsin-1A (Homo sapiens) (UniProt O14656); assay: small-molecule binders of mutant TOR1A in lysate, primary screen, cell lysate, small-molecule microarray, COS7 lysate, 635/667 nm fluorescence (AID 1150); conditions: COS7 hTOR1A mutant lysate, 635 nm fluorescence, higher = more signal;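 further: score pools 667 nm emission and signal to noise measuring lysate protein binding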
[19] = system: Sonic hedgehog protein (Shh); assay: small-molecule binders of Shh protein, primary screen, biochemical, small-molecule microarray, 635/667 nm fluorescence (AID 1151); conditions: small-molecule microarray binding, 635 nm fluorescence; higher = more signal;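 further: Shh protein binding to compounds spotted on small-molecule microarray slides; score combines spot fluorescence intensity with signal-to-noise across triplicate slides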

Sequence of Follistatin (Homo sapiens) (P19883 whole entry, looked up): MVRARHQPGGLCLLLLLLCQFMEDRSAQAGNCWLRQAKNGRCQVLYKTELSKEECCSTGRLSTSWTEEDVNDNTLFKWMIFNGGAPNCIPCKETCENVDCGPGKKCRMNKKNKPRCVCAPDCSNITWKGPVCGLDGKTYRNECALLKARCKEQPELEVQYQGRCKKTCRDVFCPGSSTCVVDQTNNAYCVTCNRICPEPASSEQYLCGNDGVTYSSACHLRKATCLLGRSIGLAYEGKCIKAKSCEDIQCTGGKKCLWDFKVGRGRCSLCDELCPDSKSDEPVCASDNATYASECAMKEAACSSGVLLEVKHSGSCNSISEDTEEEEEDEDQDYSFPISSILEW
Sequence of Luciferin 4-monooxygenase (Photinus pyralis) (P08659 whole entry, looked up): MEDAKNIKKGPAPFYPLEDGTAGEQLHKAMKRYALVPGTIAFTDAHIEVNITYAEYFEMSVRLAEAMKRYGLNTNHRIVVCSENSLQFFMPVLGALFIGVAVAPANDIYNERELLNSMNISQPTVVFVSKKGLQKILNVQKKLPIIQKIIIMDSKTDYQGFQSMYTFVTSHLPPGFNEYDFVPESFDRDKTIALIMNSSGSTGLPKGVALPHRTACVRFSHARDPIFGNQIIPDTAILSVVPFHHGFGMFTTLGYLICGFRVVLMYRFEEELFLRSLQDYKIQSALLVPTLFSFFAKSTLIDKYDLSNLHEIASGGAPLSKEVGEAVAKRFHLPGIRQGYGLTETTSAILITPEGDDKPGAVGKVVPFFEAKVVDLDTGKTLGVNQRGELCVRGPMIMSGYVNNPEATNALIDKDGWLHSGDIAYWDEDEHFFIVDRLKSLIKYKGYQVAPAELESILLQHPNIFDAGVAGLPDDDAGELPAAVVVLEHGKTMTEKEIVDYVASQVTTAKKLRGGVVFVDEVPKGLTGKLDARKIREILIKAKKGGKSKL
Sequence of Focal adhesion kinase 1 (Homo sapiens) (Q05397 whole entry, looked up): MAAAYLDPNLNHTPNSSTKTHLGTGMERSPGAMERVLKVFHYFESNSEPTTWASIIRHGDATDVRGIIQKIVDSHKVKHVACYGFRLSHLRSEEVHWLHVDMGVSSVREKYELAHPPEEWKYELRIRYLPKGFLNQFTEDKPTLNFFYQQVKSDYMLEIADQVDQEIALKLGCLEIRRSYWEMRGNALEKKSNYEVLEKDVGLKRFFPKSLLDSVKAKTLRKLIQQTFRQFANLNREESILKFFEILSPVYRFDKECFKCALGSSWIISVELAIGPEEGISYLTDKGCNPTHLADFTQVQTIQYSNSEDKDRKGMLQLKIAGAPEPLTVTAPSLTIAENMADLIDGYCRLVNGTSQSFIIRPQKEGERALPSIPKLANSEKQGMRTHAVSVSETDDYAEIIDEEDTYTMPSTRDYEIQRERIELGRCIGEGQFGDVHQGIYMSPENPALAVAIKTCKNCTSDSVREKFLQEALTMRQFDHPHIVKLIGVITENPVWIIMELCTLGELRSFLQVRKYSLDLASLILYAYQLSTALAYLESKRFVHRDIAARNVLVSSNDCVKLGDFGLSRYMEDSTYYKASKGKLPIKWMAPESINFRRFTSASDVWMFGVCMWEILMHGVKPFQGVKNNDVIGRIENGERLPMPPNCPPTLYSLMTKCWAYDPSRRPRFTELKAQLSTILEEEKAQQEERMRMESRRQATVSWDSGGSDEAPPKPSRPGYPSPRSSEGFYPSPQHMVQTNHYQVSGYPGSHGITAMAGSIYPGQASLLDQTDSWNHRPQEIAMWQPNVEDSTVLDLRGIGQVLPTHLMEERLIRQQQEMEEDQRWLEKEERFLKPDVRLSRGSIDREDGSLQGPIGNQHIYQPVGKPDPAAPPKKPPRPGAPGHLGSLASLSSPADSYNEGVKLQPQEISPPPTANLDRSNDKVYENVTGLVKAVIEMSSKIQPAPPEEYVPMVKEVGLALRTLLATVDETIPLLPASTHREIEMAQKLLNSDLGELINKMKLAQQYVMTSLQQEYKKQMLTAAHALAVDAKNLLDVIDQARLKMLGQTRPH
Sequence of Torsin-1A (Homo sapiens) (O14656 whole entry, looked up): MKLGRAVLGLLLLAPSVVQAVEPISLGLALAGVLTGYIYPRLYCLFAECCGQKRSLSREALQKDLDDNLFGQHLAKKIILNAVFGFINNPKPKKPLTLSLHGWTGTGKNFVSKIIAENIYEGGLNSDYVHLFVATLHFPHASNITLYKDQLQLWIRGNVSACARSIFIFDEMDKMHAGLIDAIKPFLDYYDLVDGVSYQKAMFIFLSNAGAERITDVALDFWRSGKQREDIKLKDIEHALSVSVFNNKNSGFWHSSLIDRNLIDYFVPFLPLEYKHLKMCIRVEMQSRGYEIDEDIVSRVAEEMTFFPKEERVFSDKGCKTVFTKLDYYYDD
Sequence of Streptavidin (Streptomyces avidinii) (P22629 whole entry, looked up): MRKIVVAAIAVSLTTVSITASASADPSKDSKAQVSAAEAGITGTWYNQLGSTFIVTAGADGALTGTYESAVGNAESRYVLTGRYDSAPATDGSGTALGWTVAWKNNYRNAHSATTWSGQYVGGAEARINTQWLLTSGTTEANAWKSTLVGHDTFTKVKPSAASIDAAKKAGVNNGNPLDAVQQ
Sequence of Fibroblast growth factor 2 (Homo sapiens) (P09038 whole entry, looked up): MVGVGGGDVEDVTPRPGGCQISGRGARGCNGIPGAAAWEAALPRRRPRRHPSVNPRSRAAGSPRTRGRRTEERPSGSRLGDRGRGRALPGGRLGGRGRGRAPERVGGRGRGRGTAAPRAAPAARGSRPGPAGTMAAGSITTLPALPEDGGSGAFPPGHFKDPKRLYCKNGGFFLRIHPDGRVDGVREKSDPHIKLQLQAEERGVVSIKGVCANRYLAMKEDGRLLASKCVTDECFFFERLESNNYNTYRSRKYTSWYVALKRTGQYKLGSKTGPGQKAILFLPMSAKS

SMILES	composite z-score [1]	composite z-score [2]	composite z-score [3]	composite z-score [4]	composite z-score [5]	composite z-score [6]	z-score [7]	composite z-score (Lefty1)	composite z-score [8]	z-score [9]	composite z-score [10]	z-score [11]	z-score [12]	z-score [13]	z-score [14]	composite z-score [15]	composite z-score [16]	composite z-score (Torsin-1A (Homo sapiens) [17])	composite z-score (Torsin-1A (Homo sapiens) [18])	composite z-score [19]
C=C(CCCC)C(=O)CC[C@H](OC(=O)c1cccnc1)c1ccc(OCCO)cc1	0.631	0.474	0.819	0.0895	0.131	0.476	1.15	-0.205	0.955	-1.91 (inactive)	0.0366	-2.23 (inactive)	0.192 (inactive)	13.3 (active)	2.15 (inactive)	-0.118	0.0903	0.471	0.546	0.381
O=C(CS)NCCCCCNC(=O)[C@@H]1C[C@@H]2C(=O)NCC(=O)N2[C@@H]1c1cccc(OCCO)c1	3.09	-0.0552	1.8	0.0984	1.25	0.817	1.12	0.106	0.502	-2.27 (inactive)	0.134	-0.556 (inactive)	-1.2 (inactive)	-0.268 (inactive)	0.0712 (inactive)	-0.774	0.136	0.396	-0.0657	1.77
C=C(C(=O)CC[C@H](OC(C)=O)c1ccccc1OCCO)C(C)C	-0.29	-0.936	-0.385	-0.262	1.25	0.38	-1.25	0.696	-0.209	0.168 (inactive)	-0.138	-8.56 (active)	-0.679 (inactive)	9.01 (active)	-0.422 (inactive)	-0.455	-0.188	0.229	-0.752	2.19
CCCC[C@H]1C[C@@H]1[C@@H]1N(P(=O)(c2ccccc2)c2ccccc2)C[C@@](O)(c2ccccc2)CC12CC2	0.127	0.973	0.663	0.955	0.208	0.0514	-1.57	-1.06	0.727	2.35 (inactive)	-0.0443	-3.13 (inactive)	0.922 (inactive)	-0.185 (inactive)	1.18 (inactive)	1.15	0.108	-0.318	0.409	-1.02
C=CCOC(=O)[C@H]1[C@@H]2C(=O)O[C@@H](c3ccccc3)[C@@H](c3ccccc3)N2[C@@H](c2ccc(OCCOC(=O)[C@H]3C[C@H]4C(=O)N[C@@H](CCCCN(C)C)C(=O)N4[C@H]3c3cccc(OCCO)c3)cc2)[C@]12C(=O)Nc1ccc(I)cc12	0.977	1.18	0.205	0.571	1.35	1.36	-1.66	1.6	0.705	-0.49 (inactive)	0.559	-0.366 (inactive)	0.772 (inactive)	-0.671 (inactive)	0.892 (inactive)	0.457	0.12	0.166	0.629	2.27
O=C1C2C=CC(C(O)COCc3ccccc3)N(Nc3ccc([N+](=O)[O-])cc3)C2C(=O)N1c1ccccc1 (stereo not given)	1.55	1.25	1.19	0.983	1.13	0.119	-0.738	0.638	0.955	1.54 (inactive)	0.43	-3 (inactive)	-1.83 (inactive)	-0.275 (inactive)	0.788 (inactive)	0.464	0.0743	0.272	0.165	0.57
CO[C@H]1O[C@H](CO)[C@@H](OC(=O)Nc2ccc(Oc3ccccc3)cc2)[C@H](OC(=O)Nc2ccc3c(c2)OCO3)[C@@H]1OC(=O)Nc1ccc2c(c1)OCO2	1.83	1.24	0.653	0.85	1.28	1.2	-0.216	0.423	0.779	-5.16 (inactive)	1.31	-2.74 (inactive)	-0.168 (inactive)	0.502 (inactive)	-0.917 (inactive)	0.894	0.415	0.626	1.58	1.66
CCOc1ccc(N2C(=O)CSC2c2cccc([N+](=O)[O-])c2)cc1 (stereo not given)	0.798	0.636	0.65	0.71	0.0936	0.176	0.56	-0.157	1.09	0.8 (inactive)	0.124	-0.689 (inactive)	-0.245 (inactive)	-0.0243 (inactive)	-1.34 (inactive)	0.804	-0.0448	0.331	0.731	0.0304
O=C1C2C=CC(C(O)C=Cc3ccc([N+](=O)[O-])cc3)N(n3cnnc3)C2C(=O)N1Cc1ccccc1 (stereo not given)	1.88	1.06	0.376	0.699	1.16	-0.0745	-0.772	-0.0293	0.941	0.872 (inactive)	0.0873	-0.274 (inactive)	-0.871 (inactive)	-0.368 (inactive)	0.343 (inactive)	1.1	0.0589	1.95	2.16	0.287
CC(C)(C)OC(=O)CC[C@@]1(C(=O)N2CCCCC2)N=C(c2ccc(OCCCO)cc2)O[C@@H]1c1ccccc1	1.87	1.25	0.744	1.02	1.09	1.04	1.09	0.501	1.27	-1.73 (inactive)	0.94	-2.99 (inactive)	-0.34 (inactive)	1.66 (inactive)	0.127 (inactive)	1.82	0.283	0.766	0.912	-0.45
